High-throughput results deposited in PubChem BioAssay by National Center for Advancing Translational Sciences (NCATS).
Shown are actives, neighbours in structure and some others; about 11% of the full set was active somewhere.
ALDH1A1 block: ALDH1A1 (human) enzyme inhibition; Purified ALDH1A1, NADH fluorescence, propionaldehyde substrate; Potency, µM (series often up to 75.3 µM), for inactives: top-dose activity, negative = inhibition, hits mostly inhibitors; 220,000 compounds, 7.3% hits;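 note: potency is the fitted concentration of half-maximal effect; plate controls were no enzyme wells and a reference inhibitor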
Target sequence (P00352 whole entry, looked up): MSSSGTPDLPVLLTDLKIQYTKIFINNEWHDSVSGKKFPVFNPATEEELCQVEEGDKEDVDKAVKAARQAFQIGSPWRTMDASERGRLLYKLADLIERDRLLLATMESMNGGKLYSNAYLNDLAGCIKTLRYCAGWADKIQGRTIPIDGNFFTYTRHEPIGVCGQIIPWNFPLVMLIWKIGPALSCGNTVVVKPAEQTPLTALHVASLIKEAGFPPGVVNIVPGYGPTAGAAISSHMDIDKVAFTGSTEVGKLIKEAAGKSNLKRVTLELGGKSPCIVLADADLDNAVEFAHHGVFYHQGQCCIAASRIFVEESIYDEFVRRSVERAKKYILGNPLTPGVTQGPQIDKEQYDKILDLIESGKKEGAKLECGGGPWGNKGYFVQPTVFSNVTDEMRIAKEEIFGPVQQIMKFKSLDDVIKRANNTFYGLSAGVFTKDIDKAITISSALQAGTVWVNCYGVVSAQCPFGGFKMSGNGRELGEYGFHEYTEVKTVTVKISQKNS
HPGD block: HPGD (human) dehydrogenase inhibition; purified HPGD, NADH fluorescence kinetic, PGE2 substrate; Potency, µM, without a hit: top-dose activity change, negative = inhibition, usual class: inhibitors; 150,000 compounds, 4.3% hits; AID 894; P15428; note: potency is the fitted concentration of half-maximal effect
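20 nM HPGD preincubated 15 min at room temperature with compound in 50 mM Tris-HCl pH 8, 0.01% Tween 20. Started with 1 mM NAD+ and 30 uM prostaglandin E2; NADH fluorescence (360/450 nm) read 5 times over 30-s intervals, last minus first.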
PNC inhibitor: blocks assembly of the perinucleolar compartment; PC3M PTB-GFP, PNC prevalence imaging, 16 h; active compounds read low; activity change (PNC), negative = inhibition, % at 10 µM; 140,000 compounds, 3.1% hits; AID 2417;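 active = readout at or below -70, meaning at least 70% loss of cells showing the perinucleolar compartment, a nuclear body marking cancer cells; inconclusive = readout between -30 and a set limit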;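 note: plate controls were DMSO wells for no effect and camptothecin positive control wells for full effect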
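PC3M cells stably expressing PTB-GFP, 750–1000 cells/well, treated 16 h at 37 °C with compound (23 nl of library stock), in duplicate. After paraformaldehyde fixation and Hoechst stain, imaged at 20x; PNC prevalence scored by image analysis.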
Starred values were filed as active, the others as inactive; [ ] = remark or other dose. Unless noted, calls come from the whole dose curve; as a rule, active = well fitted inhibition curve with a large enough effect (not every such curve was filed as active); inconclusive = small, poorly fitted or top-dose-only effect, or another doubt; inactive = no such curve, though single readings can be large or run the other way. Unless noted, % is set by controls: 0 for no effect and ±100 for the full control effect.

What do the screens show for `CCOC(=O)CCCCNCc1ccccc1`?
ALDH1A1 block: 14%; HPGD block: -9%; PNC inhibitor: -100*

Results for CC(C)C(NC(=O)C12CC3CC(CC(C3)C1)C2)C(=O)NC1=NCCS1 (stereo not drawn) ?
ALDH1A1 block: -3%; HPGD block: -16%; PNC inhibitor: 33

Results for O=C(c1ccc2c(c1)C(=O)N(Cc1ccco1)C2=O)N1CCOCC1 ?
ALDH1A1 block: inconclusive; HPGD block: -6%; PNC inhibitor: 25

Results for O=C(NCCN1CCOCC1)c1csc2c1CCCCC2 ?
ALDH1A1 block: -1%; HPGD block: -14%; PNC inhibitor: 62

Results for Cc1cc(C)c2nc(N3CCC(C(=O)N4CCCC4)CC3)sc2c1 ?
ALDH1A1 block: -12%; HPGD block: 13µM*; PNC inhibitor: 20

What do the screens show for `COc1ccccc1Cn1nnc2c(=O)[nH]c(C3CCN(C(=O)c4ccccc4Cl)CC3)nc21`?
ALDH1A1 block: inconclusive; HPGD block: 14µM*; PNC inhibitor: -24

What do the screens show for `O=C(O)CN(c1ccc2c(c1)OCCO2)S(=O)(=O)c1ccccc1`?
ALDH1A1 block: 19%; HPGD block: -7%; PNC inhibitor: inconclusive

What do the screens show for `Cc1nc(NC(=O)c2cccnc2)ccc1Br`?
ALDH1A1 block: 10%; HPGD block: -7%; PNC inhibitor: inconclusive

What do the screens show for `N#C/C(=C\C1CC2C=CC1C2)c1nc2ccccc2[nH]1` (stereo not drawn)?
ALDH1A1 block: inconclusive; HPGD block: -23%; PNC inhibitor: 42

Results for Cc1cc2c(c(=O)n1CC1CCCO1)C(c1ccc3c(c1)OCO3)C(C#N)=C(N)O2 (stereo not drawn) ?
ALDH1A1 block: 11µM*; HPGD block: -16%; PNC inhibitor: -18

Results for NNc1nc2cccnc2n(CCNc2ncc(C(F)(F)F)cc2Cl)c1=O ?
ALDH1A1 block: 1.6µM*

What do the screens show for `COc1cccc(C(=O)NC(=S)N2CCN(c3ccc(C(F)(F)F)cc3[N+](=O)[O-])CC2)c1`?
ALDH1A1 block: 7%; HPGD block: -18%; PNC inhibitor: -2

How did Cc1oc(CC(C)C)c(CN)c1C(=O)O do in these assays?
ALDH1A1 block: 7%; HPGD block: -4%; PNC inhibitor: 34

How did CC(C)(C)C(=O)Nc1cc(C(F)(F)F)ccc1N1CCOCC1 do in these assays?
ALDH1A1 block: -1%; HPGD block: -8%; PNC inhibitor: -19

What do the screens show for `O=C(O)CN1CCN(Cc2ccc(F)cc2Cl)C1=O`?
ALDH1A1 block: inconclusive; HPGD block: inconclusive; PNC inhibitor: -14

How did Cc1ccc2c(c1)CCCN2C(=O)NC1CCCCC1 do in these assays?
ALDH1A1 block: 3%

What do the screens show for `Cc1onc(-c2c(F)cccc2Cl)c1C(=O)Nc1ccc(S(=O)(=O)Nc2ncccn2)cc1`?
ALDH1A1 block: 2%; HPGD block: -11%; PNC inhibitor: -123*

How did CCOc1ccccc1C1CC(=O)Nc2cc(OC)c(OC)c(OC)c21 (stereo not drawn) do in these assays?
ALDH1A1 block: inconclusive; HPGD block: -18%; PNC inhibitor: 38

How did Cc1ccc(-n2nnnc2SCC(=O)Nc2ccccc2-c2ccccc2)cc1C do in these assays?
ALDH1A1 block: inconclusive; HPGD block: -17%; PNC inhibitor: -1

How did COc1ccc(-c2nc3c(c4c2C[C@H](c2ccccc2)OC4)CN(C(=O)Nc2cccc(C#N)c2)CC3)c(C)c1 do in these assays?
ALDH1A1 block: inconclusive; HPGD block: -1%

Results for Cc1c(Br)cc(C(=O)NC2CCCCC2)c(C)c1C ?
ALDH1A1 block: -2%; HPGD block: -13%; PNC inhibitor: 63

Results for Cc1ccc(-n2cccn2)cc1 ?
ALDH1A1 block: 4%

Results for COc1cccc(C(=O)NCC(=O)OCC(=O)Nc2ncc(Cl)cc2Cl)c1 ?
ALDH1A1 block: 1%

What do the screens show for `Cc1ccc(CN2CCN(/N=C/c3cccs3)CC2)cc1`?
ALDH1A1 block: 3%; HPGD block: -8%; PNC inhibitor: -99*

How did CCN(C(C)=O)c1ccc(Oc2nc(OC)cc(OC)n2)cc1 do in these assays?
ALDH1A1 block: -6%

How did CCCN1CN(Cc2ccccc2)CC2=C1CC(C)(C)CC2=O do in these assays?
ALDH1A1 block: 7.9µM*; HPGD block: -19%; PNC inhibitor: -25

Results for O=C(CN1C(=O)C2C3C=CC(C4CC34)C2C1=O)OCC(=O)c1ccccc1 (stereo not drawn) ?
ALDH1A1 block: -11%; HPGD block: inconclusive; PNC inhibitor: 13

What do the screens show for `COc1ccc(CNC(=O)CCN2C(=S)NC(C)(C)CC2C)cc1` (stereo not drawn)?
ALDH1A1 block: -7%

How did CCc1c(C)n([O-])c2c([n+]1=O)CCC2 do in these assays?
ALDH1A1 block: -4%; HPGD block: 0%; PNC inhibitor: -81*

What do the screens show for `O=C(NNc1ccccc1)C(=O)NNS(=O)(=O)c1ccc([N+](=O)[O-])cc1`?
ALDH1A1 block: 4%
